Assay outcomes (PubChem BioAssay)
KB-3-1 cytotox = KB-3-1 parental cell cytotoxicity; AID 1347075; KB-3-1 viability, CellTiter-Glo ATP luminescence, 72 h; 400,000 tested, 1.4% active; Potency, µM (highest dose often 46.1 µM), most hits filed as cytotoxic; also: nearly all actives have a fitted effect of over 60% in size
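Cells are dispensed, compounds pinned in, plates held at 37 °C for 72 h, then CellTiter-Glo is added and luminescence read after 10 minutes. Cell line: parental KB-3-1 in phenol-red-free DMEM, 10% FBS.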
DT40 TDP1 CPT = growth inhibition of DT40 Tdp1-/-;hTDP1 cells with camptothecin (screen for TDP1 inhibitors); 420,000 tested, 12% active; chicken DT40 Tdp1-/-;hTDP1 cells + 20 nM CPT, ATP luminescence, 48 h; AID 686979; Potency, µM (series often up to 46.2 µM), usual class: inhibitors; also: nearly all actives have a fitted effect of over 55% in size
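Chicken DT40 Tdp1-/- cells stably complemented with human TDP1 were seeded at 400 cells/well in medium containing 20 nM camptothecin, exposed to pin-transferred compounds, and grown at 37 °C for at least 48 hr. Viability was read as ATP luminescence.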
HT1080NT lethal = kills 2HG-producing HT-1080-NT fibrosarcoma cells | 360,000 tested, 1.6% active | Potency, µM (highest dose often 46.1 µM), most hits filed as cytotoxic | HT-1080-NT fibrosarcoma viability, CellTiter-Glo ATP luminescence, 48 h;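 also: NT is the 2HG producing partner of a matched IDH1 knockdown line; nearly all actives have a fitted effect of over 55% in size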
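Viability by CellTiter-Glo luminescence after 48 h compound exposure at 37C of HT-1080-NT cells (750/well, RPMI, 5% FBS). % activity scaled between DMSO wells and medium-only wells, then curve-fitted and categorized by curve class.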
HT1080 IDH1KD tx = toxicity to HT-1080 IDH1 knockdown cells (counter line). Potency, µM (doses to about 46.1 µM), actives largely listed as cytotoxic. HT-1080 IDH1 knockdown viability, ATP luminescence, 48 h. 360,000 tested, 2% active
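After a 2 h attachment period, IDH1KD HT-1080 cells took pin-transferred compound for 48 h at 37 °C; ATP-based luminescence after 10 min room-temperature reagent incubation reported viability.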
KB-V1 cytotox = kills drug-selected multidrug resistant KB-V1 cells | 400,000 tested, 3.4% active | Potency, µM (titrated, usually from 46.1 µM), actives largely listed as cytotoxic | AID 1347076 | KB-V1 MDR cells viability, CellTiter-Glo, 72 h; also: nearly all actives have a fitted effect of over 60% in size
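Readout: CellTiter-Glo luminescence, 10 min after addition. Cells: KB-V1 MDR subline, 72 h at 37 degrees C with compound. Analysis: corrected, normalized data fitted to concentration-effect curves.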
TDP1 cell noCPT = qHTS for Inhibitors of human tyrosyl-DNA phosphodiesterase 1 (TDP1): qHTS in cells in absence of CPT. DT40 Tdp1-/- hTDP1 cells, no CPT, ATP luminescence, 48 h. Potency, µM (highest dose often 46.2 µM), most hits filed as inhibitors. 420,000 tested, 15% active; also: nearly all actives have a fitted effect of over 55% in size
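DT40 Tdp1-/-;hTDP1 cells, no CPT (DMSO vehicle only), 400 cells/well; compounds pin-transferred; ≥48 hr, 37 °C; CellTiter-Glo 30 min RT dark, luminescence read.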
Each line names hits and unclear results; the compound was inactive in the other large screens. In the library only some 19% were active in any assay of this set; here they are far more common. Calls follow the shape of the dose curve; as a rule, active = well fitted curve in the direction sought with a large enough effect; inconclusive = small, poorly fitted or top-dose-only effect, or another doubt; inactive = no such curve, though single readings can be large; an effect the other way counts as inactive or inconclusive.

Cc1nc(C(F)(F)F)ccc1C(=O)N1CCC1(C)C(=O)NS(=O)(=O)c1ccc(C(C)(C)C)cc1 (stereo unspecified)	HT1080 IDH1KD tx inconclusive
COc1cc2c(C(=O)N3CCN(c4cccc(C(F)(F)F)c4)CC3)cn(CC(C)C)c(=O)c2cc1OC	DT40 TDP1 CPT 16µM, KB-V1 cytotox inconclusive, TDP1 cell noCPT 18µM (no result: HT1080NT lethal, HT1080 IDH1KD tx)
COc1ccccc1NC(=S)N(Cc1ccco1)Cc1cc2cc(C)c(C)cc2[nH]c1=O	KB-3-1 cytotox inconclusive, DT40 TDP1 CPT 4.11µM, HT1080NT lethal inconclusive, HT1080 IDH1KD tx 7.31µM, KB-V1 cytotox 2.59µM, TDP1 cell noCPT 5.17µM
CCOC(=O)C1CCCN(C(=O)C2c3ccccc3Oc3ccccc32)C1 (stereo unspecified)	KB-V1 cytotox 11.6µM, TDP1 cell noCPT inconclusive
Cc1ccc2sc(N3CCN(C(=O)CCS(=O)(=O)c4ccc(Cl)cc4)CC3)nc2c1C	DT40 TDP1 CPT 4.11µM, TDP1 cell noCPT 2.31µM (no result: HT1080NT lethal, HT1080 IDH1KD tx)
O=C(CSC1=Nc2ccccc2N=C(c2ccc(F)cc2)C1)NCc1ccccc1Cl	DT40 TDP1 CPT 23µM, TDP1 cell noCPT inconclusive (no result: HT1080NT lethal, HT1080 IDH1KD tx)
O=C1/C(=C/c2cccnc2)SC(=S)N1c1ccccc1	none
C[C@@H]1COC(=O)[C@H](Cc2ccc(F)cc2)CC/C=C/C[C@@H](CC(=O)N[C@@H](CO)Cc2ccccc2)C(=O)N1	DT40 TDP1 CPT inconclusive, TDP1 cell noCPT 25.9µM
C=C1CCN([C@@H](Cc2ccccc2)C(=O)NCc2ccccc2)S(=O)(=O)c2ccccc21	TDP1 cell noCPT inconclusive
O=C(c1cccc(F)c1)N1CCC2(CC1)CN(c1ccc(-c3ccccc3)cc1)C2	DT40 TDP1 CPT inconclusive, TDP1 cell noCPT 15µM (no result: KB-3-1 cytotox, HT1080NT lethal, HT1080 IDH1KD tx, KB-V1 cytotox)
CCn1nc(C)c(CN2Cc3ccccc3OC(c3ccccc3OC)C2)c1C (stereo unspecified)	TDP1 cell noCPT inconclusive (no result: KB-3-1 cytotox, HT1080NT lethal, HT1080 IDH1KD tx, KB-V1 cytotox)
NCCCNc1ccc([N+](=O)[O-])cc1C(F)(F)F	TDP1 cell noCPT 13µM
O=c1c2cc(N3CCOCC3)ccc2[nH]c(=S)n1CCN1CCCC1	none
CCCSc1nc2sc3c(c2c(=O)n1-c1ccccc1)CCC(C)C3 (stereo unspecified)	none (no result: HT1080NT lethal, HT1080 IDH1KD tx)
COc1ccccc1CNS(=O)(=O)c1ccc2c(c1)CC(=O)N2C	TDP1 cell noCPT inconclusive
CCc1ccc(CN2CCN(S(=O)(=O)Cc3ccccc3)CC2)cc1	DT40 TDP1 CPT inconclusive, KB-V1 cytotox 10.3µM, TDP1 cell noCPT inconclusive
CCCCC1(c2ccc(F)cc2)NC(=O)N(CC(=O)Nc2ccc(N3CCOCC3)cc2)C1=O (stereo unspecified)	KB-3-1 cytotox inconclusive
O=C(/C=C/c1ccc(F)cc1)NC(=S)NNC(=O)[C@H]1C[C@@H]1c1ccccc1	DT40 TDP1 CPT inconclusive, KB-V1 cytotox inconclusive, TDP1 cell noCPT 23.1µM
O=C(CSc1nc2ccccc2c(=O)n1-c1ccccc1)NCc1ccco1	KB-3-1 cytotox inconclusive, KB-V1 cytotox 13µM, TDP1 cell noCPT inconclusive
Cc1cccc(-c2nn(-c3ccccc3)cc2C(=O)N2CCN(C3CCS(=O)(=O)C3)CC2)c1 (stereo unspecified)	KB-V1 cytotox 16.4µM
